The values that follow come from PubChem BioAssay AID1259418 (Broad Institute, 2018).

About 840 (25%) of roughly 3,400 compounds were called active. About 11% were inconclusive and are not listed. Not all results are given here. Measured potencies and affinities stand elsewhere. Unmarked numbers belong to inactive results.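 The calls were made as follows: active = fitted half-maximal concentration of signal decrease at or below twice the sample's top tested concentration; inconclusive = flat curve between -70 and -30 percent, or poor fit; inactive = flat within 30 percent, signal rise, or potency above limit.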

The nature of this test: inhibitors of Toxoplasma growth in IFN-γ-primed HeLa – cell-based, ME49Luc, luciferase, 72 h, dose response (AID 1259418). As to conditions: T. gondii ME49Luc in IFN-y HeLa, stronger effect = lower value, -100% = high-dose IFN-γ control wells; at 19.5 µM unless noted.
For the molecule `Cc1ccc2c(c1)cc(S(=O)(=O)c1ccccc1)c(=O)n2CC(=O)NCc1ccc2c(c1)OCO2`, the max activity is -10.2% [at 0.68 µM]. To `Cc1cccc(CNC2=NCCNC23CCN(S(=O)(=O)c2ccc(C)c(C)c2)CC3)c1` belongs -21.5%.

On to `COCCCNC1=NCCNC12CCN(S(=O)(=O)c1ccc(C)cc1C)CC2`, for which the max activity was 13.7% [at 10 µM]. For `Cc1ccccc1CNC1=NCCNC12CCN(S(=O)(=O)c1cccs1)CC2`, the max activity is 21.2% [at 10 µM].

Take `Cc1ccc(S(=O)(=O)N2CCC3(CC2)NCCN=C3NCc2ccccc2C)c(C)c1`: the max activity was -17.1%.

For `O=C(CC1N=C2c3ccccc3N=C(SCc3cc(=O)n4ccccc4n3)N2C1=O)NCc1ccc2c(c1)OCO2` (configuration not stated), the max activity is 49.3%. On to `Cc1nc(OCC(=O)Nc2ccc(C)c(C)c2)c2ccccc2n1`, for which the max activity is 14.4% [at 0.16 µM]. Take `O=C(Nc1ccc(Cl)cc1)N1C[C@H]2[C@@H](c3ccccc31)[C@@H](CO)N2CC1CCCCC1`: the max activity is 10.8% [at 10 µM]. As to `CSc1cccc(NC(=O)CN2CCC3(CC2)N=C(c2ccc(F)cc2)C(=O)N3)c1`, the max activity is 9.26%. With `COc1ccccc1-c1nc(CN2CCc3c(sc4c3CCCC4)C2c2ccccc2)c(C)o1` (configuration not stated) the figure was 10.8% [at 0.038 µM].

As for `COc1ccc(CN2CCO[C@H]3[C@H]2CC[C@H]3OCCCn2cccn2)cc1`, the max activity was 14.7% [at 5 µM]. For the molecule `COc1ccc(CN2C[C@@H]3CN(Cc4cnn(C)c4)C[C@H]3C2=O)cc1`, the max activity is 20.7%. To `Cc1nc2c(cnn2-c2ccccc2)c(=O)n1-c1cccc2ccccc12` belongs 22.6% [at 10 µM]. With `COc1ccc2c(c1)NC1(CCN(C(=O)c3ccccc3Cl)CC1)c1cccn1-2`, the max activity is -5.12%. On to `CCOc1ccc(-c2nc(Cn3c(=O)c4c(C)cc(C)nc4n(-c4ccccc4)c3=O)c(C)o2)cc1`, for which the max activity was 8.31% [at 0.16 µM].

For `COc1ccc(NC(=O)N2CCCCN3[C@@H](CO)[C@H](c4ccc(-c5ccccc5F)cc4)[C@@H]3C2)cc1`, the max activity is 20.7% [at 5 µM]. With `O=C(Nc1ccccc1F)N1CCCCN2[C@H](C1)[C@H](c1ccc(/C=C/c3ccccc3)cc1)[C@@H]2CO` the figure was 35.7% [at 10 µM]. To `CCc1ccc(-n2nnc(C(=O)N3CCC(N4CCCCC4)CC3)c2-c2ccncc2)cc1` belongs 6.73% [at 5 µM]; to `Cc1[nH]c2ccccc2c1C(=O)C(=O)NC1CC(=O)N(c2ccc3c(c2)OCCO3)C1` (configuration not stated), 7.24%.

On to `Cc1ccc(-c2coc(-c3ccc(NC(=O)COc4ccccc4C)cc3)n2)c(C)c1`, for which the max activity was -20.2% [at 1.35 µM].

On to `COc1ccc(-c2nc(N(C)C3CCCCC3)c3ccccc3n2)cc1`, for which the max activity was 11.7%. For the molecule `COc1ccccc1Nc1nc(-c2ccc(Cl)cc2)nc2ccccc12`, the max activity was -18.5% [at 0.68 µM]. Take `Cc1ccsc1C(=O)Nc1ccc(-c2nc(-c3ccccc3)co2)cc1`: the max activity was 30.4% [at 0.68 µM]. With `COc1cccc(N(Cc2nc(-c3ccccc3)oc2C)S(=O)(=O)c2ccc(C)cc2)c1` the figure was -7.21% [at 1.35 µM]; with `O=C(Cn1c(=O)c(S(=O)(=O)c2ccccc2)cc2ccccc21)NC1CCCC1`, 9.84% [at 0.35 µM]. To `CCOc1ccccc1-c1nc(CN2CCc3c(sc4c3CCCC4)C2c2ccccc2)c(C)o1` (configuration not stated) belongs 19.5%; to `CC1=CCC=CC1C(=O)Nc1ccc2c(c1)CCC(=O)N2C` (configuration not stated), 56.7%. Consider `Cc1ccc(-c2coc(-c3ccc(NC(=O)Nc4ccccc4)cc3)n2)cc1`, for which the max activity is -15.8%.

For `Cc1ccc(-c2coc(-c3ccc(NC(=O)COc4ccc(F)cc4)cc3)n2)c(C)c1`, the max activity was 10.4% [at 0.35 µM]. To `COCCCNC1=NCCNC12CCN(S(=O)(=O)c1cc(C)cc(C)c1)CC2` belongs 11.6% [at 10 µM]. As to `Cc1cc(C)cc(S(=O)(=O)N2CCC3(CC2)NCCN=C3NCc2cccc(F)c2)c1`, the max activity is -38.9%.

As for `Cc1nc(-c2ccc(F)cc2)sc1-c1ccc(SCc2ccc(Cl)c(Cl)c2)nn1`, the max activity was 7.38% [at 2.6 µM].

With `COc1cc(NC(=O)CN2CCC3(CC2)N=C(c2ccc(F)cc2)C(=O)N3)cc(OC)c1`, the max activity is 16.7% [at 10 µM]. To `O=C(COc1ccc(Br)cc1)Nc1cncc(-c2nc3ccccc3o2)c1` belongs 8.52% [at 0.16 µM]; to `COc1cccc(S(=O)(=O)N2CCCCN3[C@H](C2)[C@@H](c2ccc(C#CCC(C)C)cc2)[C@@H]3CO)c1`, 100% [at 0.08 µM]. As for `COc1cccc(S(=O)(=O)N2CCCCN3[C@H](CO)[C@@H](c4ccc(C#CCC(C)C)cc4)[C@@H]3C2)c1`, the max activity was 106%.

Regarding `O=S(=O)(c1ccccc1)N1CCCCN2[C@H](C1)[C@H](c1ccc(C#CC3CCCC3)cc1)[C@@H]2CO`, the max activity was 27.4% [at 5 µM]. To `COc1cc(C(=O)N2CCC3(CC2)Nc2cc(F)ccc2-n2cccc23)cc(OC)c1OC` belongs 5.03% [at 0.68 µM]; to `COc1cccc(NC(=O)Nc2ccc(-c3nc(-c4ccc(C)cc4)co3)cc2)c1`, 21.2% [at 0.16 µM]; to `Cc1cccc(NC(=O)N2CCN(Cc3nc(-c4cccc(Cl)c4)oc3C)CC2)c1C`, 13.9% [at 5 µM]. For `Cc1oc(-c2cccc(Cl)c2)nc1CN1CCN(C(=O)Nc2ccccc2)CC1`, the max activity was -19.4%. To `Cc1oc(-c2cccc(Cl)c2)nc1CN1CCN(C(=O)Nc2ccccc2C(F)(F)F)CC1` belongs -9.46% [at 2.6 µM]; to `CCc1ccc(NC(=O)N2CCN(Cc3nc(-c4cccc(Cl)c4)oc3C)CC2)cc1`, -13.8%. In the case of `Cc1cc(C)cc(NC(=O)N2CCN(Cc3nc(-c4cccc(Cl)c4)oc3C)CC2)c1`, the max activity is 11% [at 1.35 µM]. For `COc1ccc(NC(=O)N2CCN(Cc3nc(-c4cccc(Cl)c4)oc3C)CC2)cc1OC`, the max activity is -22.8%.

As for `COc1ccc(-c2nc(Cn3c(=O)c4c(C)cc(C)nc4n(-c4ccccc4)c3=O)c(C)o2)c(OC)c1`, the max activity is 5.72% [at 2.6 µM]. With `CCc1ccccc1Nc1ncnc2c1cnn2-c1ccccc1` the figure was 13.8% [at 10 µM]. Take `COc1ccc(Cl)cc1S(=O)(=O)Nc1ccc(-c2nc(-c3ccc(C)c(C)c3)co2)cc1`: the max activity was 41.1% [at 10 µM]. On to `CN1c2ccc(-c3ccc(C#N)cc3)cc2[C@H]2[C@H](CCN2S(=O)(=O)c2ccc(F)cc2)[C@H]1CO`, for which the max activity was 42.2% [at 10 µM].

As to `CN1c2ccc(Br)cc2[C@H]2[C@H](CCN2S(=O)(=O)c2ccccc2F)[C@H]1CO`, the max activity was 25% [at 9 µM].

In the case of `COc1ccc(C#Cc2ccc3c(c2)[C@H]2[C@H](CCN2S(=O)(=O)c2ccccc2C)[C@H](CO)N3C)cc1`, the max activity was 22.1% [at 10 µM]. For the molecule `COc1ccc2c(c1)NC1(CCN(C(=O)c3ccccc3C)CC1)c1cccn1-2`, the max activity is 9.16% [at 0.68 µM]. With `CCc1cccc(NC(=O)COc2nc(C)nc3ccccc23)c1` the figure was 15.1% [at 0.16 µM]; with `CCc1ccc(S(=O)(=O)N2CCC3(CCC(C(=O)N4CCCC4)O3)CC2)cc1` (configuration not stated), 19.6%. To `CCOc1ccc(-c2nc3c(s2)CN(S(=O)(=O)c2ccc(CC)cc2)CC3)cc1` belongs 33%; to `Cc1ccc(-c2coc(-c3ccc(NC(=O)c4ccc(Br)o4)cc3)n2)c(C)c1`, 29% [at 0.68 µM]; to `COc1ccc(CCC(=O)N2CCC(C(=O)NCCc3csc(-c4ccccc4)n3)CC2)cc1`, 22% [at 10 µM].

As for `COc1ccc(-c2cnc3n2CCNC32CCN(C(=O)N3CCOCC3)CC2)cc1`, the max activity was 31.8%.

Turning to `Cc1oc(-c2cccc(Cl)c2)nc1Cn1nnc(-c2nc(-c3ccccc3)no2)c1C`, the max activity was 25.3%. With `CC(C)CCNc1nc(-c2ccc(Cl)cc2)nc2ccccc12` the figure was -13.6% [at 0.35 µM]. With `COc1ccc(-c2nc(NCC3CCN(Cc4ccccc4Cl)CC3)c3ccccc3n2)cc1` the figure was -15.1% [at 10 µM]; with `COc1ccc(-c2nc(NCCN3CCC(C)CC3)c3ccccc3n2)cc1`, 14.8%; with `CCCCNc1nc(-c2ccc(Cl)cc2)nc2ccccc12`, 12.4% [at 0.68 µM]. Turning to `COc1ccc2[nH]cc(CCNC(=O)c3cc(-c4ccccn4)nc4ccccc34)c2c1`, the max activity is -12.8% [at 5 µM]. As for `Cc1ccc(-c2coc(-c3ccc(NS(=O)(=O)c4ccc(Cl)cc4)cc3)n2)cc1C`, the max activity was 40.5% [at 2.6 µM]. With `Cc1ccc(NC(=O)COc2nc(C)nc3ccccc23)c(Cl)c1` the figure was 15.5% [at 0.68 µM]; with `COc1cc(OC)cc(-c2noc(-c3nnn(Cc4nc(-c5cccc(C)c5)oc4C)c3C)n2)c1`, -7.99% [at 0.16 µM]; with `Cc1ccc(NC(=O)Nc2ccc(-c3nc(-c4ccc(C)cc4)co3)cc2)cc1`, 24% [at 5 µM]. To `CCc1cccc(-n2nnc(C(=O)N3CCC(N4CCCCC4)CC3)c2-c2cccnc2)c1` belongs 25.9% [at 0.68 µM]; to `COCC(=O)N1CCC2(CC1)CC1(CCN(CC(C)C)CC1)C(=O)N2C`, 34.4%; to `O=C1CC(c2ccncc2)C2(CCN(Cc3nccs3)CC2)N1` (configuration not stated), 22.8%. To `CCS(=O)(=O)N1CC[C@H]2[C@@H]1CCN2Cc1cnn(C)c1` belongs 27.1%.
